PubChem BioAssay AID1159580 (chemical genetic matrix, 2015)
Screen size: about 5,500 compounds; about 2,000 (36%) were called active. Roughly 18% stayed inconclusive and do not appear here. No stated cut-off is given here; in the data, active means normalized growth mostly below about 0.91 (no sharp cut-off); inconclusive means no clear call, values can overlap the other calls; inactive means mostly above about 0.92. Some of the results follow.

Assay: chemical genetic growth profiling, strain panel (AID 1159580);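 further: tested at 20 µM; growth read once vehicle control cultures reached saturation at 30 °C; 1 = growth at the plate median or of vehicle wells; lower values mean less growth of the strain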
Conditions: growth OD

Measured: normalized growth

CCCCCCCCCCC[C@@H](C[C@H]1OC(=O)[C@H]1CCCCCC)OC(=O)[C@@H](CC(C)C)NC=O
inactive: S. cerevisiae deletion strains, locus YJR043C, strain POL32, active compounds read low 1.03 | S. cerevisiae deletion strains, locus YJR075W, strain HOC1, active compounds read low 1.06 | S. cerevisiae deletion strains, locus YKL009W, strain mrt4, active compounds read low 0.996 | S. cerevisiae deletion strains, locus YKL068W, active compounds read low 1 | S. cerevisiae deletion strains, locus YKL085W, strain MDH1 (second series), active compounds read low 1.02 | S. cerevisiae deletion strains, locus YKL085W, strain MDH1, active compounds read low 1.02 | S. cerevisiae deletion strains, locus YKL160W, strain elf1, active compounds read low 0.988 | S. cerevisiae deletion strains, locus YKL190W, strain CNB1, active compounds read low 1.03 | S. cerevisiae deletion strains, locus YKR001C, strain vps1, active compounds read low 1.03 | S. cerevisiae deletion strains, locus YKR026C, strain gcn3, active compounds read low 1.03 | S. cerevisiae deletion strains, locus YKR091W, strain srl3, active compounds read low 1.05 | S. cerevisiae deletion strains, locus YLL001W, strain dnm1, active compounds read low 1.04 | S. cerevisiae deletion strains, locus YLL026W, active compounds read low 0.997 | S. cerevisiae deletion strains, locus YLL041C, strain sdh2, active compounds read low 1.03 | S. cerevisiae deletion strains, locus YLR027C, strain aat2, active compounds read low 1.03 | S. cerevisiae deletion strains, locus YLR039C, strain RIC1, active compounds read low 1.03 | S. cerevisiae deletion strains, locus YLR058C, strain SHM2, active compounds read low 1.04 | S. cerevisiae deletion strains, locus YLR102C, strain apc9, active compounds read low 1.01 | S. cerevisiae deletion strains, locus YLR221C, strain rsa3, active compounds read low 1.03 | S. cerevisiae deletion strains, locus YLR258W, strain gsy2, active compounds read low 1.03 | S. cerevisiae deletion strains, locus YLR262C, strain YPT6 (second series), active compounds read low 1.1 | S. cerevisiae deletion strains, locus YLR262C, strain YPT6, active compounds read low 1.07 | S. cerevisiae deletion strains, locus YLR268W, strain sec22, active compounds read low 1.02 | S. cerevisiae deletion strains, locus YLR320W, strain mms22, active compounds read low 1.05 | S. cerevisiae deletion strains, locus YLR330W, strain CHS5, active compounds read low 1.03 | S. cerevisiae deletion strains, locus YLR342W, strain FKS1 (second series), active compounds read low 1.02 | S. cerevisiae deletion strains, locus YLR342W, strain FKS1, active compounds read low 1.01 | S. cerevisiae deletion strains, locus YLR357W, strain rsc2, active compounds read low 1.09 | S. cerevisiae deletion strains, locus YLR370C, strain arc18, active compounds read low 1.03 | S. cerevisiae deletion strains, locus YLR371W, strain rom2, active compounds read low 1.01 | S. cerevisiae deletion strains, locus YLR384C, strain iki3, active compounds read low 1.03 | S. cerevisiae deletion strains, locus YLR418C, strain cdc73, active compounds read low 1.03 | S. cerevisiae deletion strains, locus YML016C, strain PPZ1, active compounds read low 1.04 | S. cerevisiae deletion strains, locus YML032C, strain rad52, active compounds read low 1.04 | S. cerevisiae deletion strains, locus YML120C, strain ndi1, active compounds read low 1.02 | S. cerevisiae deletion strains, locus YML124C, strain tub3, active compounds read low 1.01 | S. cerevisiae deletion strains, locus YMR058W, strain fet3, active compounds read low 1.06 | S. cerevisiae deletion strains, locus YMR078C, strain ctf18, active compounds read low 1.03 | S. cerevisiae deletion strains, locus YMR125W, strain sto1, active compounds read low 1.05 | S. cerevisiae deletion strains, locus YMR129W, active compounds read low 1.02 | S. cerevisiae deletion strains, locus YMR205C, strain PFK2, active compounds read low 1.02 | S. cerevisiae deletion strains, locus YMR223W, strain ubp8, active compounds read low 1.03 | S. cerevisiae deletion strains, locus YMR231W, strain pep5, active compounds read low 1.05 | S. cerevisiae deletion strains, locus YMR263W, strain SAP30, active compounds read low 1.04 | S. cerevisiae deletion strains, locus YMR307W, strain GAS1, active compounds read low 1.05 | S. cerevisiae deletion strains, locus YNL067W, strain RPL9B, active compounds read low 1.04 | S. cerevisiae deletion strains, locus YNL071W, strain lat1, active compounds read low 1.02 | S. cerevisiae deletion strains, locus YNL128W, strain TEP1, active compounds read low 1.02 | S. cerevisiae deletion strains, locus YNL153C, strain GIM3, active compounds read low 1.04 | S. cerevisiae deletion strains, locus YNL209W, strain ssb2, active compounds read low 1.06 | S. cerevisiae deletion strains, locus YNL233W, strain BNI4, active compounds read low 1.03 | S. cerevisiae deletion strains, locus YNL248C, strain rpa49, active compounds read low 1.06 | S. cerevisiae deletion strains, locus YNL250W, strain rad50, active compounds read low 1.03 | S. cerevisiae deletion strains, locus YNL271C, strain bni1, active compounds read low 1.02 | S. cerevisiae deletion strains, locus YNL298W, strain CLA4, active compounds read low 1.03 | S. cerevisiae deletion strains, locus YNL307C, strain MCK1, active compounds read low 1.03 | S. cerevisiae deletion strains, locus YNL322C, strain KRE1 (second series), active compounds read low 1.03 | S. cerevisiae deletion strains, locus YNL322C, strain KRE1, active compounds read low 1.04 | S. cerevisiae deletion strains, locus YNR049C, strain mso1, active compounds read low 1.04 | S. cerevisiae deletion strains, locus YNR052C, strain pop2, active compounds read low 1.03 | S. cerevisiae deletion strains, locus YOL006C, strain TOP1, active compounds read low 1.08 | S. cerevisiae deletion strains, locus YOL012C, strain htz1 1.37 | S. cerevisiae deletion strains, locus YOL147C, strain pex11, active compounds read low 1.02 | S. cerevisiae deletion strains, locus YOR001W, strain rrp6, active compounds read low 1.03 | S. cerevisiae deletion strains, locus YOR061W, strain CKA2, active compounds read low 1.03 | S. cerevisiae deletion strains, locus YOR069W, strain VPS5, active compounds read low 1.02 | S. cerevisiae deletion strains, locus YOR070C, strain gyp1, active compounds read low 1.04 | S. cerevisiae deletion strains, locus YOR080W, strain dia2, active compounds read low 0.999 | S. cerevisiae deletion strains, locus YOR083W, strain WHI5, active compounds read low 1.04 | S. cerevisiae deletion strains, locus YOR106W, strain vam3, active compounds read low 1.03 | S. cerevisiae deletion strains, locus YOR136W, strain idh2, active compounds read low 1.03 | S. cerevisiae deletion strains, locus YOR144C, strain elg1, active compounds read low 1.02 | S. cerevisiae deletion strains, locus YOR184W, strain ser1, active compounds read low 1 | S. cerevisiae deletion strains, locus YOR265W, strain rbl2, active compounds read low 1.05 | S. cerevisiae deletion strains, locus YOR270C, strain vph1, active compounds read low 1.11 | S. cerevisiae deletion strains, locus YOR290C, strain snf2, active compounds read low 1.05 | S. cerevisiae deletion strains, locus YOR316C, strain cot1, active compounds read low 1.01 | S. cerevisiae deletion strains, locus YPL051W, strain arl3, active compounds read low 1.06 | S. cerevisiae deletion strains, locus YPL055C, strain LGE1, active compounds read low 1.04 | S. cerevisiae deletion strains, locus YPL078C, strain atp4, active compounds read low 1.08 | S. cerevisiae deletion strains, locus YPL106C, strain sse1, active compounds read low 1.05 | S. cerevisiae deletion strains, locus YPL240C, strain hsp82, active compounds read low 1.02 | S. cerevisiae deletion strains, locus YPL241C, strain CIN2, active compounds read low 1.03 | S. cerevisiae deletion strains, locus YPR119W, strain clb2, active compounds read low 0.996 | S. cerevisiae deletion strains, locus YPR141C, strain kar3, active compounds read low 1.02 | S. cerevisiae deletion strains, locus YPR163C, strain tif3, active compounds read low 1.03 | S. cerevisiae deletion strains, locus YPR167C, strain met16, active compounds read low 1.01 | S. cerevisiae deletion strains, strain wtn01, active compounds read low 1.01 | S. cerevisiae strains, strain wild type, active compounds read low 1.04
